SNCA viab count: GF-AFC viability counterscreen for inhibitors of alpha-synuclein gene (SNCA) expression; hit rate 0.12% among 150,000; AID 1671193, 2021; HEK-293-SNCA-luc viability, GF-AFC fluorescence, 24 h; Potency, µM (series often up to 57.1 µM), usual class: cytotoxic; further: nearly all actives have a fitted effect of over 30% in size
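HEK-293-SNCA-luc cells (1500/well) plated 24 h, then exposed 24 h to a dilution series; GF-AFC added 30 min at 37C, fluorescence 405/540 nm; normalised to medium-only and DMSO wells, Hill fit.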
SNCA expr inh: Primary qHTS assay for inhibitors of alpha-synuclein gene (SNCA) expression; HEK-293 SNCA-luciferase knock-in, luminescence, 24 h; hit rate 0.17% among 140,000; Potency, µM (doses to about 57.2 µM), most hits filed as inhibitors; AID 1671194, 2021; further: nearly all actives have a fitted effect of over 45% in size
KDM5B inh: Primary screen for KDM5B Histone Demethylases FDH-coupled qHTS; Lysine-specific demethylase 5B (Homo sapiens), Q9UGL1; KDM5B demethylase, FDH-coupled NADH fluorescence (FDH is formaldehyde dehydrogenase); Potency, µM (top dose mostly 57.7 µM), actives largely listed as inhibitors; hit rate 2.6% among 220,000; AID 1347165, 2019; further: nearly all actives have a fitted effect of over 70% in size
Target sequence (Q9UGL1 whole entry, looked up): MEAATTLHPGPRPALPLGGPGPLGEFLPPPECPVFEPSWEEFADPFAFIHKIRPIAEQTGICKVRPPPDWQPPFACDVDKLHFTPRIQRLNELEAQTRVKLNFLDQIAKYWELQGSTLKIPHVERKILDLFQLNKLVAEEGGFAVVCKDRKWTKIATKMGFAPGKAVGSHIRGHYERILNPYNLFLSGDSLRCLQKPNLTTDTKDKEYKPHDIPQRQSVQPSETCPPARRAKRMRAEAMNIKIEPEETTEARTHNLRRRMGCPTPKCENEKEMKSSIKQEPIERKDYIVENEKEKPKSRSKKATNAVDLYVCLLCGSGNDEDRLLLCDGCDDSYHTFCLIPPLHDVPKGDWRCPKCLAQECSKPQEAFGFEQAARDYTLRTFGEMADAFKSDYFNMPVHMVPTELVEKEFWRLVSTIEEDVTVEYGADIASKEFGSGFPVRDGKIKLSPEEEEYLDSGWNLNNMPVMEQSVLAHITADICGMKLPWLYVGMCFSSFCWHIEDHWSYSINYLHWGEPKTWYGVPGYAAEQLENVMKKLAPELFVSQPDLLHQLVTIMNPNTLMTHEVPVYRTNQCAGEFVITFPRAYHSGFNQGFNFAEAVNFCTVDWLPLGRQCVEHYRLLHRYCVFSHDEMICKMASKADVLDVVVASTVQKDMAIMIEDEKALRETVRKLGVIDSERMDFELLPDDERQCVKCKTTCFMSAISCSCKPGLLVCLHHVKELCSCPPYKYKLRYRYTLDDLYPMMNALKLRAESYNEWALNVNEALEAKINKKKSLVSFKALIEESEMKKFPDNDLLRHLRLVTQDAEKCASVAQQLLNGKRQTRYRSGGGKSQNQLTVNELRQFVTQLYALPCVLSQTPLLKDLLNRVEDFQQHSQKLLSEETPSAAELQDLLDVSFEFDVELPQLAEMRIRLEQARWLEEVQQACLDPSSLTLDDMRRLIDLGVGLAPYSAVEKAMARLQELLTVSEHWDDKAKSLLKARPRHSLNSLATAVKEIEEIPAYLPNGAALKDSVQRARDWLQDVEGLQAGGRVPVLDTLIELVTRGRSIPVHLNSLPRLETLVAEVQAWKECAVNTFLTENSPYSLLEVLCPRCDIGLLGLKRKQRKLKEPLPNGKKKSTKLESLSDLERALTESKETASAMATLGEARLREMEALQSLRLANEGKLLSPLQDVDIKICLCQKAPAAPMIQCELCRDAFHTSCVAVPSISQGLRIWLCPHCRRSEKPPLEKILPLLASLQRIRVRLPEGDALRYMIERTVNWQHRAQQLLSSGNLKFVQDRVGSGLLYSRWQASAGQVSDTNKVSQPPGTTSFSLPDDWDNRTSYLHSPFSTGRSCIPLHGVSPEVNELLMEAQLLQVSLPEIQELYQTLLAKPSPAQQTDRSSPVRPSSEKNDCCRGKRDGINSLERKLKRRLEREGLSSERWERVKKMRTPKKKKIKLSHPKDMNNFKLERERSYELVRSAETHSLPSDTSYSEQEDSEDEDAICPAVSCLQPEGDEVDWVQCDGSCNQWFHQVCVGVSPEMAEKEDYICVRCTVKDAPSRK
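Coupled FDH/NAD⁺ fluorescence readout. KDM5BΔAP 200 nM final; compound titration, 10 min RT preincubation; substrate mix 12.5 µM H3K4me3, 25 µM 2-OG, 50 µM Fe(II), 100 µM ascorbate, 0.25 mM NAD⁺, 0.25 U/mL FDH; ΔRFU over 30 min.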
IP6K1 inh: Primary qHTS assay for small molecule inhibitors of Inositol hexaphosphate kinase 1 (IP6K1); Inositol hexakisphosphate kinase 1 (Homo sapiens), Q92551; IP6K1 kinase, ADP-Glo luminescence, 2 h; hits give low values; activity change, % (series mostly up to about 58 µM); hit rate 0.81% among 140,000; in the data active means activity change below about -25%
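ADP-Glo luminescence measures ADP made by human IP6K1 during a 2 h RT reaction with ATP/IP6 (mix at 1.3 mM/130 uM); top library doses 57.5 and 19.1 uM final.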
IP6K1 conf: Confirmatory qHTS assay for small molecule inhibitors of Inositol hexaphosphate kinase 1 (IP6K1); shares compounds with IP6K1 inh; recombinant IP6K1 kinase, ADP-Glo luminescence, 2 h; Potency, µM (titrated, usually from 49 µM), actives largely listed as inhibitors; hit rate 13% among 1,200; AID 1645852, 2021; further: nearly all actives have a fitted effect of over 65% in size
Hits are given with their value; - = inactive; ? = inconclusive; . = no result shown. Sampled rows, rich in hits. Any-hit rate of the full collection: about 3%. Unless noted, the call rests on the fitted dose curve; in most records, active means well fitted curve in the direction sought with a large enough effect; inconclusive means small, poorly fitted or top-dose-only effect, or another doubt; inactive means no such curve, though single readings can be large; an effect the other way counts as inactive or inconclusive.

SMILES	SNCA viab count	SNCA expr inh	KDM5B inh	IP6K1 inh	IP6K1 conf
CCCc1nc(C(=O)N2C[C@H](c3cccc(OC)c3)[C@@H](N)C2)cs1	-	-	?	-26	-
Cn1nnnc1Sc1ncnc2scc(-c3ccc4c(=O)ccoc4c3)c12	.	.	.	.	-
COc1ccc(C2CCCN2C(=O)NCCn2ccnc2)cc1OC (stereo not given)	.	.	-	.	.
Cc1cn2c(=O)c(S(=O)(=O)NCCc3ccc(Cl)cc3)c(C)nc2s1	-	-	?	-	.
COc1cccc(-c2cc(C(=O)NC3CC3)c3cnn(C)c3n2)c1	.	.	.	-	.
N#Cc1ccc(CN2CCC(c3ccnn3CCO)CC2)c(F)c1	.	.	-	.	.
COc1ccc(C(=O)Nc2noc3ccccc23)cc1	-	?	-	-58	7.3µM
O=C(Nc1cc(Cl)ccc1Cl)c1cc(S(=O)(=O)N2CCCc3ccccc32)ccc1F	-	-	-	-30	-
Cc1cc(C)c2nc(C)cc(Nc3cccc(C(=O)O)c3)c2c1	?	-	?	-25	-
NC[C@H](O)c1ccc(O)c(O)c1	-	-	.	-70	-
COc1ccc(CN(Cc2ccco2)c2cnc(S(C)(=O)=O)nc2C(=O)Nc2ccc(C)cc2C)cc1	-	-	-	-26	-
COc1ccc(C(=O)N2CCC(Cc3nc(C(C)C)no3)CC2)cc1OC	-	-	-	-	.
Cc1noc(C)c1-c1cnc2[nH]cc(CC(=O)NCc3cccnc3)c2c1	-	-	35µM	-	.
Cc1cccc(C(=O)N2CCC(Cc3nc(-c4cnccn4)no3)CC2)c1	-	-	-	-27	-
COc1ccc2c(c1)CCCC2=O	-	-	.	-	.
CCCNC(=O)Cn1ccn2nc3c(c2c1=O)CCCC3	-	-	-	-	.
CCOC(=O)c1cnc2c(C)cc(C)cc2c1Nc1cccc(C(=O)O)c1	-	-	-	-26	?
COc1ccccc1CCNC(=O)CCc1c(C)c2cc3c(C)c(C)oc3cc2oc1=O	-	-	?	-25	-
Cc1ccc(OCc2ccc(-c3nc(C#N)c(N4CCN(c5cccc(Cl)c5)CC4)o3)o2)cc1	-	-	-	-34	-
COCCC(=O)N1CCCCCCNC(=O)[C@@H]2C[C@@H](C(=O)N3CCN(c4ccccn4)CC3)C[C@@H]21	?	-	?	-	.
CCN1CC2(CCN(C(=O)c3cccc(Cn4cccn4)c3)CC2)OC1=O	-	-	-	-	.
CC1(c2ccccc2)N(Cc2ccccc2)C(=O)OC12CCN(C(=O)Cc1cccc(F)c1)CC2 (stereo not given)	-	?	-	-	.
COc1ccc(-c2cnc3[nH]cc(CC(=O)Nc4cccc(F)c4)c3c2)cc1	?	-	?	-	.
C=C(C)Cn1c(SCCCCC)nc2c1c(=O)n(C)c(=O)n2C	.	.	-	.	.
Cn1nnnc1Sc1ncnc2scc(-c3ccc(Cl)cc3)c12	.	.	.	.	-
SMILES	SNCA viab count	SNCA expr inh	KDM5B inh	IP6K1 inh	IP6K1 conf
O=C(Cc1ccccc1)N1CCC(c2noc(COc3ccc(F)cc3)n2)CC1	-	-	.	-	.
CCOC(=O)c1oc2c(c1C)-c1nn(Cc3ccc(Cl)cc3)cc1CC2	-	-	?	-38	?
Cc1ccc(-c2nn(-c3cccc(F)c3)cc2CN(C)CCO)o1	-	-	25.1µM	-	.
CCNc1nc2c(s1)C(c1cccc(F)c1)CC(=O)N2 (stereo not given)	-	-	25µM	-71	16µM
O=C(Nc1ccccc1)c1ccc2c(c1)n(Cc1cccc(F)c1)c(=O)c1ccnn12	-	-	?	-	.
Cn1nnnc1Sc1ncnc2scc(-c3ccc(C#N)cc3)c12	.	.	.	.	-
CCc1cccc(NC(=O)c2cc(-c3ccc[nH]3)n[nH]2)c1	-	-	-	-30	9.2µM
Cc1noc(C)c1S(=O)(=O)N1CCC(Oc2ccc(-c3noc(C(C)C)n3)cc2)C1 (stereo not given)	-	-	.	-	.
O=C1Nc2ccc(I)cc2/C1=C/c1cc(Br)c(O)c(Br)c1	-	-	.	.	2.9µM
COCCN(Cc1cccs1)S(=O)(=O)c1cc(-c2cc(C)no2)ccc1C	-	-	-	-33	?
Cc1cc(C(=O)CSc2nnc(Nc3ccccc3F)s2)c(C)n1C	.	.	-	.	.
CN(C)C(=O)N(C)Cc1cccc(N2CCN([S+](=O)([O-])c3c(Cl)cccc3Cl)CC2)c1F	.	.	.	-	.
CN(C)CCNC(=O)c1nc2nc(-c3ccccc3)c(-c3cccnc3)cc2n1C	-	?	20µM	-	.
CCOCC(=O)N[C@@H]1CN(c2ncccn2)C[C@H]1CO	-	-	?	-	.
CCn1c2ccccc2c2cc(CN3CCN(Cc4ccc(Cl)cc4)CC3)ccc21	-	?	?	-	.
Cc1cc(C(=O)N2CCCN(c3ccnc4ccnn34)CC2)ccc1Cl	-	-	.	-	.
Cn1ncc2c(C(=O)NCCCN3CCCCC3)cc(-c3ccccc3C(F)(F)F)nc21	.	.	.	-	.
CCN1C(C(=O)c2ccccc2)=C(OC(=O)COc2ccc(OC)cc2)c2ccccc2S1(=O)=O	-	?	?	-33.7	-
COc1ccc(C2CC(c3ccccc3NS(C)(=O)=O)=NN2C(=O)c2cccs2)cc1 (stereo not given)	.	.	-	.	.
Cc1ccc(NC(=O)CSCc2cnn(-c3ccccc3)c2-n2cccc2)c(C)c1	-	-	-	-28	-
O=C(NCc1ccc(F)cc1)C1CCc2nnc(CN[S+](=O)([O-])c3ccccc3Cl)n21 (stereo not given)	-	-	.	-	.
CN(C)C(=O)c1ccc2c(c1)NC(C)(CCCCc1ccccc1)CO2 (stereo not given)	-	?	-	-	.
CCCN1C(C(=O)c2ccccc2)=C(OC(=O)COc2ccccc2)c2ccccc2S1(=O)=O	?	?	?	-27.7	?
COc1ccc(-c2nnc(C3CCN(C(=O)c4ccccc4F)CC3)o2)cc1	?	?	?	-29	?
COc1cccc(CNC(=O)c2ccc3nc(-c4ccccn4)oc3c2)c1	-	-	.	-	.
SMILES	SNCA viab count	SNCA expr inh	KDM5B inh	IP6K1 inh	IP6K1 conf
Cc1cccc(C(C)C)c1NC(=O)CCl	.	.	-	.	.
NC(=O)N1CCC(CC(=O)N2CCC(C3c4ncc(Br)cc4CCc4cc(Cl)cc(Br)c43)CC2)CC1 (stereo not given)	?	.	.	-40	?
Cc1cc(C)cc(-c2ccc(CN3CCCC(NC(=O)c4ccncc4)C3)cc2)c1 (stereo not given)	-	?	.	-	.
Cc1ccc(O)c(N=Nc2ccccc2)n1	-	?	.	.	7.3µM
O=C(Oc1ccccc1F)c1nc(SCc2ccccc2F)ncc1Cl	-	-	?	-33	-
CC(=O)Nc1cccc(-c2nccc3c(=O)cc(-c4ccncc4)oc23)c1	-	-	?	-	.

Screening results: PubChem BioAssay, National Center for Advancing Translational Sciences (NCATS)
